hNpr1 antagonist: blocks ANP-stimulated signaling of human Npr1 receptor; Potency, µM (top dose mostly 46.3 µM), for the others: at the highest dose activity change, negative = inhibition, most hits filed as inhibitors; 76,000 tested, 1.6% active; P16066; HEK293 hNpr1 GloSensor cGMP, ANP-stimulated luminescence; calls by dose curve; also: nearly all actives have a fitted effect of over 60% in size
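Compound pre-incubated 30 min at room temperature on GloSensor-loaded HEK293 cells stably carrying hNpr1 and the pGS-40F cGMP biosensor. Stimulation uses hNppA at 0.1 nM final; luminescence is taken at baseline and 20 min post-agonist.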
3T3 cytotox: kills NIH 3T3 cells; 94,000 tested, 4.3% active; Potency, µM (doses to about 96.7 µM), for inactives: at the top dose activity change, negative = cytotoxicity, hits mostly inhibitors; NIH 3T3 viability, CellTiter-Glo ATP luminescence, 48-72 h; also: nearly all actives have a fitted effect of over 55% in size
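Mouse fibroblast NIH 3T3 cells, 400 per well, received compound via pintool and were incubated for 48 or 72 hr prior to CellTiter-Glo ATP luminescence measurement.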
HEK293 viab: cell viability loss counter-screen; HEK-293-SNCA-luc viability, GF-AFC fluorescence, 24 h; 150,000 tested, 0.12% active; Potency, µM (titrated, usually from 57.1 µM), inactives show at the highest dose activity change, negative = cytotoxicity, actives largely listed as cytotoxic;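 also: 0% = DMSO-treated cells and -100% = medium-only wells without cells; nearly all actives have a fitted effect of over 30% in size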
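HEK-293-SNCA-luc cells (1500/well) plated 24 h, then exposed 24 h to a dilution series; GF-AFC added 30 min at 37C, fluorescence 405/540 nm; normalised to medium-only and DMSO wells, Hill fit.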
HEK293 tox: HEK 293 cell cytotoxicity; Potency, µM (highest dose often 115 µM), for inactives: at the top dose activity change, negative = cytotoxicity, most hits filed as inhibitors; HEK 293 viability, ATP luminescence (CellTiter-Glo), 48-72 h; 94,000 tested, 6.6% active; AID 1345083; also: nearly all actives have a fitted effect of over 60% in size
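HEK 293 cells at 250 cells/well were exposed to compounds by pintool transfer for 48 or 72 hr at 37 degree Celsius, 5% CO2. Viability was read as ATP-coupled luminescence with CellTiter-Glo after 10 min at room temperature.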
FLuc inh: blocks purified firefly luciferase enzyme activity | 76,000 tested, 2.5% active | purified P. pyralis luciferase, luminescence, biochemical | AID 1347043 | Potency, µM (top dose mostly 115 µM), actives largely listed as inhibitors; also: nearly all actives have a fitted effect of over 65% in size
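Luminescence read by CCD imager after adding enzyme (10nM final) to wells holding compound, titrated in qHTS. Substrates 10uM each D-luciferin and ATP; buffer 50mM Tris acetate pH 7.5, 10mM Mg acetate, Tween-20, BSA.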
SNCA expr inhib: reduces expression of the alpha-synuclein gene; HEK-293 SNCA-luciferase knock-in, luminescence, 24 h; Potency, µM (highest dose often 57.2 µM), for the others: at the top dose activity change, negative = inhibition, hits mostly inhibitors; 140,000 tested, 0.17% active;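 also: plate controls were DMSO cells for no effect and cell-free wells for full effect; nearly all actives have a fitted effect of over 45% in size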
* hit, by the source's call; i = inactive; ? = inconclusive; · = no result given; ! = a repeat was not active; [ ] = remark or other dose. Most compounds without a hit are left out; they make up all but 7.4% or so of the library. Unless noted, calls follow the shape of the dose curve; as a rule, active = well fitted curve in the direction sought with a large enough effect; inconclusive = small, poorly fitted or top-dose-only effect, or another doubt; inactive = no such curve, though single readings can be large; an effect the other way counts as inactive or inconclusive. Unless noted, % is scaled to controls: 0 for no effect and ±100 for the full control effect; potency is read from the fitted curve at half-maximal effect.

SMILES | hNpr1 antagonist | 3T3 cytotox | HEK293 viab | HEK293 tox | FLuc inh | SNCA expr inhib
COc1ccc2ccc(OCc3nc(C(=O)NC(C)c4n[nH]c(C)n4)co3)cc2c1 (stereo unspecified) | 11.2µM* | -27.7% | -4.1% | 44.7µM* | ? | -20.9%
Cc1nc2scc(CC(=O)NCC(C)C)n2c(=O)c1-c1cc(C)n(-c2cccc(Cl)c2)n1 | 6.9% | -10.1% | 1.3% | ? | i | 13.1%
COc1ccc(F)cc1-c1ccc(CN2CCCCC2C(=O)N2CCCN(C(C)=O)CC2)cc1 (stereo unspecified) | · | -34.9% | · | 44.7µM* | · | ·
O=C1N(CCc2ccccc2)c2ccccc2C12CCN(Cc1ccncc1)C2 (stereo unspecified) | ? | 35.5µM*! | -11.2% | 35.5µM* | i | -17.8%
O=C(Cc1cccc(Cl)c1)N1CCCC(C(=O)N2CCC(N3Cc4cccn4C3=O)CC2)C1 (stereo unspecified) | · | -22.9% | -0.4% | -19.9% | · | ?
CN1C(=O)CO[C@@H](C(=O)N2CCN(c3ccccc3)CC2)[C@@H]1c1ccccc1 | · | -4.6% | 5.1% | -4.0% | · | -9.9%
CCOC(=O)C[C@@H]1C[C@@H](C(C)C)[C@H](CNC(=O)c2ccc(F)cc2)C=C1C | ? | ? | ? | 35.5µM* | i | ?
CCCCNS(=O)(=O)c1ccc2nc(NC(=O)c3cccnc3)sc2c1 | · | · | -7.1% | · | · | 15.4%
COc1cccc(-c2ccc(C(=O)N3CCC(N[S+](=O)([O-])c4c(C)noc4C)CC3)cc2)c1 | · | ? | 8.6%[12.5 µM] | 22.4µM* | · | 39.9%
COCC(=O)NC[C@@H]1C=C(C)[C@H](Cc2nc3ccccc3n2C)C[C@H]1C(C)C | ? | 50.1µM* | ? | 56.2µM* | i | -28.7%[87.6 µM]
CCN(C)C(=O)CCc1c(C)nn(-c2cccc(C)c2)c1Oc1ccc(F)cc1F | -3.4% | ? | -8.9% | ? | i | -11.4%
CC(C)CNc1ccc2c(n1)C(C)(C(=O)NCCc1cnc[nH]1)CN(Cc1ccccc1)C2 (stereo unspecified) | 2.8% | 31.6µM* | -23.7% | ? | i | -19.5%
COc1cccc(CN2CCc3c(cc(C(=O)Nc4cccc(C)c4C)n3C)C2)c1 | 5.9% | ? | -4.1% | 39.8µM* | 22.4µM* | 140.3%
COc1ccc(CCNC(=O)c2cn3cc(-c4cccc(C(F)(F)F)c4)sc3n2)cc1 | · | ? | 10.4% | ? | · | 22.3%
COc1cccc(CN2CCCCCNC(=O)CC2c2ccccc2)c1OC (stereo unspecified) | 1.7% | ? | 0.1% | ? | i | -10.6%
Cn1cc(-c2nc(N3CCOCC3)cc3c2CN(CC2CC2)C3=O)cn1 | 6.3%[70.6 µM] | 10µM* | 14.6%[87.6 µM] | -17.2%[172 µM] | i | 14.6%[87.6 µM]
Cc1ccc(C(=O)N2CCC(C(=O)N3CCC(c4nc5ncccc5[nH]4)C3)CC2)cc1 (stereo unspecified) | · | -28.5% | 7.5% | -0.5% | · | 11.6%
O=C(NCCc1ccc(Cl)cc1)c1nc2sccn2c1-c1ccncc1 | · | -26.6% | ? | ? | · | 6.7%
Cc1noc(C)c1-c1cc2c(cc(-c3ccccc3)n2C)c(N(C)C)n1 | -17.5%[70.6 µM] | ? | -3.0%[87.6 µM] | ? | i | -17.4%[87.6 µM]
O=C(NCC(=O)N1CCC(c2ccccc2)CC1)c1cccc(-c2ccc(C(F)(F)F)cc2)c1 | · | ? | -0.8%[12.5 µM] | 10µM* | · | -18.9%
COc1ccc(-c2cc(N3CCCN(C(=O)Cc4c[nH]c5ccccc45)CC3)n[nH]2)cc1 | -22.9% | ? | -19.6% | ? | i | -13.6%
CCCCOC(=O)N1CCC2(CC1)[C@H](C(=O)OCC)[C@@H](OC)C(=O)N2C | · | ? | · | -10.3% | · | ·
COc1cccc(NC(=O)[C@@H]2C[C@@H](c3cccc(C(F)(F)F)c3)N(C)C2)c1 | -19.7%[70.6 µM] | 79.4µM* | -10.6%[87.6 µM] | 100µM* | i | ?

High-throughput results (PubChem BioAssay)
